# Reference: PubChem BioAssay AID894 (National Center for Advancing Translational Sciences (NCATS), 2007)
# About 6,500 (4.3%) of roughly 150,000 compounds were called active. Roughly 12% stayed inconclusive and do not appear here. The sample as a whole holds a higher share of actives than the screen did. Values without a mark were called inactive. The call rests on the fitted dose curve; in most records, active means well fitted inhibition curve with a large enough effect (not every such curve was filed as active); inconclusive means small, poorly fitted or top-dose-only effect, or another doubt; inactive means no such curve, though single readings can be large or run the other way.
# Target: 15-hydroxyprostaglandin dehydrogenase [NAD(+)] (Homo sapiens) (UniProt P15428)
# Sequence (P15428 whole entry, looked up): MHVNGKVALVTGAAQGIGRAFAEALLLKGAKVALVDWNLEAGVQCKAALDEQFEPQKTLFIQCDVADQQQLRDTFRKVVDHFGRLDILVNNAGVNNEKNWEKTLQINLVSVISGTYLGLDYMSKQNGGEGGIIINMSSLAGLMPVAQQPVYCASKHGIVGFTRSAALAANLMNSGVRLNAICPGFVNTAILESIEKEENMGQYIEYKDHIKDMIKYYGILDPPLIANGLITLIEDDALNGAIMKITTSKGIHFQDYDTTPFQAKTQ
# Assay: qHTS Assay for Inhibitors of HPGD (15-Hydroxyprostaglandin Dehydrogenase)
# Details: purified HPGD, NADH fluorescence kinetic, PGE2 substrate; activity change, negative = inhibition: stronger effect = lower value
# Source text: Human 15-Hydroxyprostaglandin dehydrogenase (HPGD) catalyzes the inactivation of prostaglandin E2, and plays a major role in cancer biology by antagonizing the oncogenic potential of cyclooxygenase type 2 (COX2). Assays are available, based on absorbance/fluorescence increase of NADH with the substrate 15-OH prostaglandin E2. References 1. Myung SJ, Rerko RM, Yan M, Platzer P, Guda K, Dotson A, Lawrence E, Dannenberg AJ, Lovgren AK, Luo G, Pretlow TP, Newman RA, Willis J, Dawson D, Markowitz SD. 15-Hydroxyprostaglandin dehydrogenase is an in vivo suppressor of colon tumorigenesis. […] 2. Yan M, Rerko RM, Platzer P, Dawson D, Willis J, Tong M, Lawrence E, Lutterbaugh J, Lu S, Willson JK, Luo G, Hensold J, Tai HH, Wilson K, Markowitz SD. 15-Hydroxyprostaglandin dehydrogenase, a COX-2 oncogene antagonist, is a TGF-beta-induced suppressor of human gastrointestinal cancers. Proc Natl Acad Sci U S A. 2004 Dec 14;101(50):17468-73. 3. Yang L, Amann JM, Kikuchi T, Porta R, Guix M, Gonzalez A, Park KH, Billheimer D, Arteaga CL, Tai HH, Dubois R, Carbone DP, Johnson DH. Inhibition of Epidermal Growth Factor Receptor Signaling Elevates 15-Hydroxyprostaglandin Dehydrogenase in Non-Small-Cell Lung Cancer. Cancer Res. 2007 Jun 15;67(12):5587-5593. Inhibition of HPGD activity was screened by utilizing prostaglandin as an electron donor and NAD+ as an electron acceptor/cofactor. An increase in the fluorescence intensity due to conversion of NAD+ to NADH was used to measure the enzyme activity. NIH Chemical Genomics Center [NCGC] Structural Genomics Consortium [SGC]
# Buffer: 50 mM Tris-HCl, 0.01% Tween 20, pH 8. Enzyme Buffer: 50 mM Tris-HCl, 0.5 mM NAD+ and 0.01% Tween 20, pH 8. Reagents/Controls: Buffer in columns 3 and 4 as negative control (no enzyme). Substrate/cofactor solution: 1 mM NAD+ and 30 uM prostaglandin (Sigma, prostaglandin E2, # P5640) final concentrations dispensed throughout the plate. Enzyme: 20 nM HPGD final concentration in columns 1, 2, 5-48. Column 1 and 2 is neutral (100% activity). A titration of control inhibitor GW5074 (G6416 Sigma-Aldrich, St. Louis, MO) top concentration 10 mM in DMSO, then 1:2 dilution for a total of 16 concentrations in duplicate) was pin-transferred into column 2. Assay Steps: Three uL of enzyme were dispensed to 1536-well Greiner black solid bottom plates. Compounds and control inhibitor (23 nL) were transferred via Kalypsys PinTool. The plates were incubated for 15 min at room temperature, and then 1 uL of substrate/cofactor solution was added to start the reaction. The plates were immediately transferred to and read 5 times every 30 seconds on ViewLux High-throughput CCD imager (Perkin-Elmer) using 360 nm excitation and 450 nm emission fluorescence protocol. The fluorescence intensity difference between the last and the first time points was used to compute reaction progress.
# On the % scale 0 is the no-effect control and ±100 the full control effect; potency means the concentration at half of the fitted maximal effect.
SMILES,"activity change, negative = inhibition [%]",Potency
CCOC(=O)c1sc(NC(=O)CSc2nc(C)cc(C(F)(F)F)n2)c(C#N)c1C,–,3.55 µM (active)
Cc1ccnc(SCCn2c(Br)nc3c2c(=O)[nH]c(=O)n3C)n1,-9.47,–
Cc1c(Br)c([N+](=O)[O-])nn1CC(=O)Nc1sc2c(c1C(=O)OC(C)C)CCC(C)C2 (configuration not stated),-1.95,–
CC(C)(C)C1CCC(=NNC(=O)c2ccc(Br)o2)CC1 (configuration not stated),-11.4,–
COC(=O)Cc1ccc(NC(=S)NCc2ccccc2)cc1,–,20 µM (active)
COCCCNC(=S)NC(=O)c1ccccc1,-5.04,–
Cc1ccc(-n2c(Cc3cccs3)nnc2SCC(=O)OC(C)C)cc1,-15.1,–
N#C/C(=C\c1ccccc1)c1n[nH]c(Cn2cncn2)n1,–,28.2 µM (active)
COc1c(C(=O)N2CCCC2)ccc2ccccc12,–,12.6 µM (active)
CCC(C)NC(=O)c1cc(Cl)ccc1OC (configuration not stated),-11.4,–
O=C(O)c1ccc(/C=N/NC(=O)c2ccc(Br)cc2)cc1,-2.06,–
O=c1c2ccccc2oc2nc(C3CCCCC3)n(Cc3ccco3)c(=O)c12,-6.04,–
O=C(Cc1ccccc1)NCc1ccc(F)cc1,-22.4,–
CC(C)NC(=O)CSc1ccccc1C(=O)NCc1ccc2c(c1)OCO2,-1.41,–
O=C(Nc1nnc(SCc2ccc(Cl)cc2Cl)s1)C1COc2ccccc2O1 (configuration not stated),-24,–
Cc1cc(C)cc(C(=O)N2CCN=C2SCc2ccc([N+](=O)[O-])cc2)c1,-11.7,–
O=C1N(c2ccc(Cl)cc2)C(c2ccc(Cl)cc2)N2CCCN12 (configuration not stated),4.12,–
CCCCC/C=C\C/C=C\C/C=C\CCCCC(=O)NCC(=O)O,-3.51,–
CC(C)Cc1cc(C(=O)NCCc2ccccc2)no1,-20.6,–
COc1ccccc1-c1cc(C(=O)N2CCCCC2)no1,–,3.55 µM (active)
Cc1ccc(S(=O)(=O)N2CCOCC2)cc1C(=O)NC(=S)N(Cc1ccccc1)C(C)C,-17.6,–

SMILES,"activity change, negative = inhibition [%]",Potency
C=CCSC1=C(C#N)C(c2cc(Br)c(O)c(OC)c2)CC(=O)N1 (configuration not stated),–,17.8 µM (active)
COc1cc(C(=O)NC(=S)NCc2ccco2)cc(OC)c1OC,-21.9,–
CS(=O)(=O)N(Cc1ccccc1)c1ccc(C(=O)NN=C2CCCCCC2)cc1,-5.89,–
COc1ccc(-c2nc3c(c4c2C[C@H](c2ccccc2)OC4)CN(C(=O)C2CC2)CC3)c(C)c1,-7.07,–
CCCCOc1ccc(C(=O)N/C(=C/C=C/c2ccccc2)C(=O)N2CCOCC2)cc1,-16,–
Cc1cccc(-n2c(N)cc(=O)nc2SC(C)C(=O)NC2CCCCC2)c1 (configuration not stated),-19.7,–
Nc1ccc(-c2sc(N)nc2-c2ccccc2)cc1,-11,–
O=C(N/N=C/c1coc2ccccc2c1=O)c1cc2ccccc2o1,-20,–
O=C(N/N=C/c1ccc2c(c1)OCO2)c1ccc(Cn2cc([N+](=O)[O-])cn2)o1,-8.13,–
COc1ccc(S(=O)(=O)Nc2ccc(O)c(Sc3nc4ccccc4s3)c2)cc1,–,25.1 µM (active)
Cc1nn(Cc2ccccc2)c(Cl)c1C(=O)OC1CCOC1=O (configuration not stated),–,15.8 µM (active)
O=C(NCCc1ccccc1)c1ccc(NC2=NC3CS(=O)(=O)CC3S2)cc1 (configuration not stated),-15.7,–
CC[C@H](C)[C@@H](NC(=O)O[C@@H]1C(=O)c2cc(OC)ccc2O[C@H]1c1cccc(OC)c1)C(=O)OC,-14.9,–
CN(C)/N=C/c1cc(Cl)cc([N+](=O)[O-])c1O,-18.9,–
Cc1cc(Cl)ccc1NC(=S)NCCCN1CCCC1=O,-1.25,–
CCOc1ccccc1NC(=O)C1CCC(CNc2c(N3CCOCC3)c(=O)c2=O)CC1 (configuration not stated),-25.1,–
COc1ccc(N2CCN(C(=O)CSc3ncnc4c3cnn4-c3ccc(OC)cc3)CC2)cc1,-8.74,–
Cc1ccc(Oc2ccc(N)cc2)cc1,-24,–
O=C(Oc1ccccc1)c1ccc2nccnc2c1,-13,–
N#CC1=C(N)Oc2cc(O)ccc2C1C1CCCCC1 (configuration not stated),-8.6,–
CC(C)OC(=O)c1sc2nc3c(cc2c1N)C(=O)CCC3,–,28.2 µM (active)

SMILES,"activity change, negative = inhibition [%]",Potency
COc1ccc(NC(=O)COC(=O)c2ccc(NS(=O)(=O)/C=C/c3ccccc3)cc2)cc1,-13.7,–
CCCCCCCCCOC1OC(CO)C(O)C(O)C1NC(C)=O (configuration not stated),-3.92,–
CCOc1ccc(NC(=O)COc2ccc(C(=O)NC3CCCc4ccccc43)cc2OC)cc1 (configuration not stated),-12.8,–
COC(=O)C1=C(C(=O)OC)[C@@H]2N(Cc3ccccc3)c3ccccc3[C@@]23C[C@@H](C(=O)OC)N(S(=O)(=O)c2ccc(C(F)(F)F)cc2)C3=N1,-11.4,–
Cc1ccccc1N/N=C/c1ccc(N2CCOCC2)cc1,–,28.2 µM (active)
O=C(O)C1CC=CCC1C(=O)Nc1ccccc1C(=O)N1CCN(c2ccccc2)CC1 (configuration not stated),-1.15,–
COc1ccc(NC(=S)N2CCCC(CO)C2)c(OC)c1 (configuration not stated),-2.74,–
CCOC(=O)c1sc(=S)n2c1[nH]c(=O)c1ccc(C(=O)OC)cc12,–,8.91 µM (active)
C=C(C(C)=O)C(O)c1ccc([N+](=O)[O-])cc1 (configuration not stated),-15.8,–
CC(NC(=O)CCC(=O)N1CCN(S(=O)(=O)c2ccc(Cl)cc2)CC1)c1ccccc1 (configuration not stated),-5.29,–
O=C1/C(=C/c2ccc3c(c2)OCO3)CCC/C1=C\c1ccc2c(c1)OCO2,-8.26,–
Cc1ccc(C(=O)N2CCCC2)c(F)c1F,–,10 µM (active)
COC(=O)C(C(=O)OC)[C@@H](NC=O)c1ccccc1,-1.83,–
COc1ccc([N+](=O)[O-])cc1NC(=O)C(C)OC(=O)C1c2ccccc2Oc2ccccc21 (configuration not stated),-5.7,–
COc1ccc(Cc2nnc(N/N=C/c3ccccc3O)[nH]c2=O)cc1OC,-16.1,–
CCCCN(CC)C(=O)c1ccc2c(c1)OCO2,–,12.6 µM (active)
COc1cc(/C=N/n2c(C)n[nH]c2=S)ccc1OCc1ccccc1,–,5.62 µM (active)
Cc1ccc(C(=O)OCc2nc(N)nc(Nc3ccccc3C)n2)cc1,-0.25,–
CCn1c(SCC(=O)c2ccc3ccccc3c2)nnc1-c1cccs1,-18.4,–
CC(=O)Nc1ccc(S(=O)(=O)NC(C)C(=O)OCC(=O)NC2CCCC2)cc1 (configuration not stated),-4.32,–
